The target of test [1] is human Dopamine Transporter (DAT), SLC6A3 (gene 6531) (UniProt Q01959). As to the kind of experiment: NVS_TR_hDAT: NovaScreen (NVS) Transporter Assay for human Dopamine Transporter (DAT) (AID 2283374).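 Also: activity means loss of bound radioligand signal relative to DMSO.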 In a few lines: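 Test chemicals were first screened in duplicate at 25 uM, with actives retested as concentration series. Displacement of a specific radioligand from cell-free human dopamine transporter was measured after 1 h by filtration and scintillation counting.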

Test [2] has as its target mouse Estrogen Receptor alpha (Era), Esr1 (gene 13982) (UniProt P19785). Briefly: NVS_NR_mERa: NovaScreen (NVS) Nuclear Receptor Binding Assay for mouse Estrogen Receptor alpha (Era) (AID 2283378).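 Also: hit means loss of bound radioligand signal relative to DMSO.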 In a few lines: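 Extracted mouse Era incubated with tritiated or iodinated radioligand plus test chemical, 18 h. Bound fraction separated on filters, counted by scintillation. DMSO = negative control/baseline; duplicate single-point at 25 uM, then concentration-response follow-up.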

The target of test [3] is Estrogen receptor beta (Homo sapiens) (UniProt Q92731). As to the kind of experiment: OT_ER_ERbERb_1440: Odyssey Thera (OT) 24-hour HEK293T Protein-Complementation Assay for Estrogen Receptor-beta/-beta Homodimer (AID 2283380).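 Also: fluorescence gain from ER beta LBD homodimer complementation read by laser scanning cytometry; scored as signal increase over DMSO baseline for both agonists and antagonists.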 In a few lines:
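Fluorescence increase, nuclear for agonists or whole-cell for antagonists, relative to DMSO vehicle, quantified by laser scanning cytometer after fixation and Draq5 staining. Readout from 24 h treatment of HEK293T cells carrying complementation-paired ER beta LBD (aa 310-547).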

Test [4] concerns the target Estrogen receptor (Homo sapiens) (UniProt P03372). Briefly: OT_ERa_GFPERaERE_0480: Odyssey Thera (OT) 8-hour HeLa Transcription Induction Assay for Estrogen Receptor (AID 2283381; active = hit-call score of the fitted dose curve at least 0.9, where 1 is the maximum; inactive = score below 0.9). In a few lines:
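Fluorescent reporter signal, imaged by microscopy and scored with image-analysis algorithms, was taken 8 h after chemical dosing of HeLa cells; activity was fitted upward relative to DMSO.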

The target is the same in test [5]. As to the kind of experiment: OT_ERa_GFPERaERE_0120: Odyssey Thera (OT) 2-hour HeLa Transcription Induction Assay for Estrogen Receptor (AID 2283382). Put shortly:
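HeLa, 384-well, 2 h chemical exposure; GFP reporter induction (ERE), fluorescence microscopy; high content image analysis; positive fitting direction vs DMSO.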

The target of test [6] is Bile acid receptor (Homo sapiens) (UniProt Q96RI1). Briefly: OT_FXR_FXRSRC1_0480: Odyssey Thera (OT) 8-hour HEK293T Protein-Complementation Assay for Farnesoid X receptor/SRC-1 Co-activator (AID 2283383). In a few lines: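 Human kidney HEK293T cells carried FXR/SRC-1 fragment-complementation constructs. Compounds were added and incubated 8 h. Reporter reassembly upon receptor–co-activator interaction was then quantified by fluorescence, with curves fitted in the positive direction relative to DMSO.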

The target in test [7] is Peroxisome proliferator-activated receptor gamma (Homo sapiens) (UniProt P37231). Briefly: OT_PPARg_PPARgSRC1_0480: Odyssey Thera (OT) 8-hour Protein-Complementation Assay for Peroxisome Proliferator-activated Receptor Gamma / SRC-1 Co-activator (AID 2283387).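 Also: nuclear to cytoplasmic split Venus YFP fluorescence ratio reporting PPARg SRC-1 interaction.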 In a few lines:
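Split-YFP (IFP1/IFP2) PPARg/SRC-1 reporter, HEK293T, 37 °C, 5% CO2; 8 h compound; formaldehyde fix + Draq5; high-content imaging, N/C ratio, ≥350 cells/image, positive direction vs DMSO.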

Test [8] shares this target. Briefly: OT_PPARg_PPARgSRC1_1440: Odyssey Thera (OT) 24-hour Protein-Complementation Assay for Peroxisome Proliferator-activated Receptor Gamma/ SRC-1 Co-activator (AID 2283388).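 Also: nuclear to cytoplasmic ratio of reconstituted Venus YFP fluorescence in fixed imaged cells.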 Put shortly: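 Protein-fragment complementation between PPARg and coactivator SRC-1 was measured by fluorescence imaging in transiently transfected HEK293T cells after 24 h treatment. Signal was quantified as N/C ratio in the 488 nm channel, with DMSO as negative control.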

Test [9] addresses Bile acid receptor (Homo sapiens) (UniProt Q96RI1). Briefly: OT_FXR_FXRSRC1_1440: Odyssey Thera (OT) 24-hour HEK293T Protein-Complementation Assay for Farnesoid X receptor/SRC-1 Co-activator (AID 2283384). In a few lines: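 Compounds are applied to human kidney HEK293T cells expressing bait and prey fused to reporter protein fragments; after 24 h, reconstituted reporter fluorescence is measured. Activity is fitted as signal gain over DMSO.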

Test [10] concerns the target Retinoic acid receptor RXR-alpha (Homo sapiens) (UniProt P19793). As to the kind of experiment: OT_NURR1_NURR1RXRa_0480: Odyssey Thera (OT) 8-hour HEK293T Protein Complementation Assay for Nurr1/retinoid X receptor (RXR) (AID 2283385). Put shortly: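 8 h compound exposure, HEK293T; Nurr1/RXRα fragment complementation; fluorescence intensity; positive fitting direction vs DMSO baseline.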

For test [11] the target is unchanged. Briefly: OT_NURR1_NURR1RXRa_1440: Odyssey Thera (OT) 24-hour HEK293T Protein Complementation Assay for Nurr1/retinoid X receptor (RXR) (AID 2283386). Put shortly: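 Interaction of Nurr1 with RXRα brings fused reporter fragments together in human HEK293T cells, restoring a functional reporter. Fluorescence intensity is measured 24 h after chemical treatment, and values are analysed in the positive direction against DMSO.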

Test [12] is described as follows: CEETOX_H295R_11DCORT: CeeTox H295R High-throughput Steroidogenesis Assay for 11-Deoxycortisol (11DCORT) (AID 2283432; active = hit-call score of the fitted dose curve at least 0.9, where 1 is the maximum; inactive = score below 0.9). Conditions: actives raise or lower the signal. Put shortly:
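Steroidogenesis in human H295R cells: 48 h chemical exposure after forskolin priming, 11-deoxycortisol measured by LC-MS/MS.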

Test [13] can be described thus: CEETOX_H295R_OHPREG: CeeTox H295R High-throughput Steroidogenesis Assay for OH-Pregnenolone (OHPREG) (AID 2283434; active = hit-call score of the fitted dose curve at least 0.9, where 1 is the maximum; inactive = score below 0.9). Conditions: actives raise or lower the signal. Put shortly: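 Hormone levels in spent medium were measured by tandem mass spectrometry following liquid-liquid extraction. Cells (H295R) had been forskolin-stimulated (10 uM, 48 h) before a 48 h chemical exposure at 0.1% DMSO, with activity fitted in both directions against DMSO.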

Test [14] is described as follows: CEETOX_H295R_OHPROG: CeeTox H295R High-throughput Steroidogenesis Assay for OH-Progesterone (OHPROG) (AID 2283435; active = hit-call score of the fitted dose curve at least 0.9, where 1 is the maximum; inactive = score below 0.9;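 as to AC50: human adrenal H295R cells primed 48 h with 10 µM forskolin; 17alpha-hydroxyprogesterone secreted into medium measured by HPLC-MS/MS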). Conditions: actives raise or lower the signal. Put shortly:
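H295R, 10 uM forskolin prestim 48 h; cmpd in 0.1% DMSO 48 h; medium MTBE-extracted, HPLC-MS/MS for OH-progesterone; 7-pt std curve; bidirectional fit vs DMSO; MTT viability, chemicals diluted until viability >/=70%.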

Test [15] in a line: CEETOX_H295R_CORTIC: CeeTox H295R High-throughput Steroidogenesis Assay for Corticosterone (CORTIC) (AID 2283437; active = hit-call score of the fitted dose curve at least 0.9, where 1 is the maximum; inactive = score below 0.9;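 also: corticosterone secreted into medium quantified by mass spectrometry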). Conditions: actives raise or lower the signal. In a few lines:
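Corticosterone secreted into medium is measured by reverse-phase HPLC with tandem MS following liquid-liquid extraction. Cells are forskolin-stimulated (10 uM, 48 h) before 48 h test exposure; activity fitted in both directions against DMSO.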

The nature of test [16]: CEETOX_H295R_CORTISOL: CeeTox H295R High-throughput Steroidogenesis Assay for Cortisol (AID 2283438; active = hit-call score of the fitted dose curve at least 0.9, where 1 is the maximum; inactive = score below 0.9;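 also: cortisol secreted into medium quantified by LC-MS/MS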). Conditions: actives raise or lower the signal. Put shortly:
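Forskolin 10 uM 48 h prestim → test cmpd in DMSO (0.1% final) 48 h → medium MTBE-extracted → LC-MS/MS cortisol vs 7-pt std curve. Gain/loss of signal fitted vs DMSO. MTT viability in same wells.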

Test [17] is described as follows: CEETOX_H295R_DOC: CeeTox H295R High-throughput Steroidogenesis Assay for DOC (AID 2283439; active = hit-call score of the fitted dose curve at least 0.9, where 1 is the maximum; inactive = score below 0.9). Conditions: actives raise or lower the signal. Put shortly:
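Readout: 11-deoxycorticosterone in culture medium by reverse-phase C18 HPLC with ESI+ tandem MS after MTBE extraction. Cells: H295R, forskolin-primed (10 uM, 48 h), chemical-treated 48 h; DMSO 0.1% final. Activity fitted bidirectionally versus DMSO.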

Test [18] has as its target human Norepinephrine Transporter (NET), SLC6A2 (gene 6530) (UniProt P23975). As to the kind of experiment: NVS_TR_hNET: NovaScreen (NVS) Transporter Assay for human Norepinephrine Transporter (NET) (AID 2283377).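 Also: cell-free membrane protein extracted from CHO cells expressing human NET.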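 As to AC50: displacement of radioligand from human NET seen as loss of scintillation signal.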 Put shortly: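 Scintillation counts of filter-retained radioligand served as the readout, taken 1 h post-dosing in a cell-free CHO-derived system. Test chemicals ran first at 25 uM in duplicate; confirmed hits were retested across concentrations.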

The nature of test [19]: CEETOX_H295R_ANDR: CeeTox H295R High-throughput Steroidogenesis Assay for Androstenedione (ANDR) (AID 2283436; active = hit-call score of the fitted dose curve at least 0.9, where 1 is the maximum; inactive = score below 0.9;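 also: human H295R adrenal cells exposed for 48 h with androstenedione measured in medium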). Conditions: actives raise or lower the signal. Put shortly: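 Read-out is androstenedione secreted into medium, measured by tandem mass spectrometry after liquid-liquid extraction. Cells were H295R, dosed for 48 h per modified OECD 456; activity fitted in both directions relative to DMSO.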

6 compounds from PubChem BioAssay (EPA / NIEHS) can be followed below.

Several values for one entry are separate records, joined by “and”; a condition that tells them apart may be missing. Equal values may be shown once. Inconclusive results are not listed. Where a structure was tested more than once in an assay, its records may differ in their call. Activity calls are given as the source filed them. The calls were made as follows, unless noted: active = hit-call score of the fitted dose curve at least 0.9, where 1 is the maximum; inconclusive = response in the unintended direction; inactive = score below 0.9.

Chain of human Norepinephrine Transporter (NET), SLC6A2 (gene 6530) (P23975 whole entry, looked up): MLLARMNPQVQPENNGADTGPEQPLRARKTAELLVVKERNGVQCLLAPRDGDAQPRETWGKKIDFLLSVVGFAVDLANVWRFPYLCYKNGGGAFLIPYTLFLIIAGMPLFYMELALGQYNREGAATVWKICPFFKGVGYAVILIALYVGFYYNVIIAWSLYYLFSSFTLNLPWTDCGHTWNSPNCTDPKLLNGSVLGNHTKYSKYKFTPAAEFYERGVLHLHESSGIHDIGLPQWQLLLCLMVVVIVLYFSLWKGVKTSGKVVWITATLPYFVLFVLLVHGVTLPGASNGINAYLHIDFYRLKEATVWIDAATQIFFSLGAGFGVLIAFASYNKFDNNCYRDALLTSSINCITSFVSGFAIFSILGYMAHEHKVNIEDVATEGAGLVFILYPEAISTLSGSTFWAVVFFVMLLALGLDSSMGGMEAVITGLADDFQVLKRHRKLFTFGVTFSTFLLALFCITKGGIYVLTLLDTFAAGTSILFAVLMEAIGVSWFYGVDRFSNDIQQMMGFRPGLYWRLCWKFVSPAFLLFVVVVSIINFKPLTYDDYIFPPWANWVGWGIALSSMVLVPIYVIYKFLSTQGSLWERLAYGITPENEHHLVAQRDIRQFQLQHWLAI
Chain of Peroxisome proliferator-activated receptor gamma (Homo sapiens) (P37231 whole entry, looked up): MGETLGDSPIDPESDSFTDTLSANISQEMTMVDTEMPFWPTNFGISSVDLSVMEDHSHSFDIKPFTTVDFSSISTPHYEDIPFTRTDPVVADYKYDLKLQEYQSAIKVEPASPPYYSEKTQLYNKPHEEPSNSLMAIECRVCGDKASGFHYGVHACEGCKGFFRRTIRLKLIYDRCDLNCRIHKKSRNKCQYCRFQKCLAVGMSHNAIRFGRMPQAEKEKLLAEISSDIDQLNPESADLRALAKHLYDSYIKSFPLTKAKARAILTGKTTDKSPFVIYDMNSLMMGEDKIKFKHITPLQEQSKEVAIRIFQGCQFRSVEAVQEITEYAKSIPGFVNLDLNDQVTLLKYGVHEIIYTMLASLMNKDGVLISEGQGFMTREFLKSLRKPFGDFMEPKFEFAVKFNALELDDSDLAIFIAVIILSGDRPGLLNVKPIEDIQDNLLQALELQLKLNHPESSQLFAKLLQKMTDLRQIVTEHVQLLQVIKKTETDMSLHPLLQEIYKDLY
Chain of human Dopamine Transporter (DAT), SLC6A3 (gene 6531) (Q01959 whole entry, looked up): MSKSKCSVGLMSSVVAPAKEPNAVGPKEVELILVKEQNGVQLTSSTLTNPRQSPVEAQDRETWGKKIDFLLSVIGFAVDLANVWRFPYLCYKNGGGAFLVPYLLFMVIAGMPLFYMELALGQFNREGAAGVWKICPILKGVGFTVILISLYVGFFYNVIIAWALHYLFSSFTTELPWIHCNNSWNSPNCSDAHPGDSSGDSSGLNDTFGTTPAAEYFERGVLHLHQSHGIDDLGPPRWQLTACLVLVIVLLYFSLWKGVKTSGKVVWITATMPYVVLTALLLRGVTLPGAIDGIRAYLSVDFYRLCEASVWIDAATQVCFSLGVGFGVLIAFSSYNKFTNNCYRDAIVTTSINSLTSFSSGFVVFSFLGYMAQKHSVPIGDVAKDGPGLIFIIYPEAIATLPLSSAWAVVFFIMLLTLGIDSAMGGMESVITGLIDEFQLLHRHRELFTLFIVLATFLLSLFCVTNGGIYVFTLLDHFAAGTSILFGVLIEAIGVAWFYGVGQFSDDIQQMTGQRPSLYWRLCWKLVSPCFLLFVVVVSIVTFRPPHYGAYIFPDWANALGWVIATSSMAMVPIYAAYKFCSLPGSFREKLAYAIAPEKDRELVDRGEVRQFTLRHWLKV
Chain of Estrogen receptor (Homo sapiens) (P03372 whole entry, looked up): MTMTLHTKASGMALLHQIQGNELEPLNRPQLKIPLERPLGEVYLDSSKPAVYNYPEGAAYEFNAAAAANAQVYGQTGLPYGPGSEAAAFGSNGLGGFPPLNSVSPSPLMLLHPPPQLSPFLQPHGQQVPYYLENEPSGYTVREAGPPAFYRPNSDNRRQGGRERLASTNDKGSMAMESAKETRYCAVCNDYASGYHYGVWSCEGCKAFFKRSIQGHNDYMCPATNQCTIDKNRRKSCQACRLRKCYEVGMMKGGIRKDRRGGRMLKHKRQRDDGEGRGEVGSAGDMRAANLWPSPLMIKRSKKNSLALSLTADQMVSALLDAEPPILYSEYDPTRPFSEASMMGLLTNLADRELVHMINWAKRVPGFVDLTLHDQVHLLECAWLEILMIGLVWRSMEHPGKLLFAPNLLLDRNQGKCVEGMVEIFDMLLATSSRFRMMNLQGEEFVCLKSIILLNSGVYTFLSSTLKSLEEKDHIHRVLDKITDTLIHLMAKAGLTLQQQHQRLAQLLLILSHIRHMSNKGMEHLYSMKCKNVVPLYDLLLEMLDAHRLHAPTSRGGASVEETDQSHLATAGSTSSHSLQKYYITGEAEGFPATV
Chain of mouse Estrogen Receptor alpha (Era), Esr1 (gene 13982) (P19785 whole entry, looked up): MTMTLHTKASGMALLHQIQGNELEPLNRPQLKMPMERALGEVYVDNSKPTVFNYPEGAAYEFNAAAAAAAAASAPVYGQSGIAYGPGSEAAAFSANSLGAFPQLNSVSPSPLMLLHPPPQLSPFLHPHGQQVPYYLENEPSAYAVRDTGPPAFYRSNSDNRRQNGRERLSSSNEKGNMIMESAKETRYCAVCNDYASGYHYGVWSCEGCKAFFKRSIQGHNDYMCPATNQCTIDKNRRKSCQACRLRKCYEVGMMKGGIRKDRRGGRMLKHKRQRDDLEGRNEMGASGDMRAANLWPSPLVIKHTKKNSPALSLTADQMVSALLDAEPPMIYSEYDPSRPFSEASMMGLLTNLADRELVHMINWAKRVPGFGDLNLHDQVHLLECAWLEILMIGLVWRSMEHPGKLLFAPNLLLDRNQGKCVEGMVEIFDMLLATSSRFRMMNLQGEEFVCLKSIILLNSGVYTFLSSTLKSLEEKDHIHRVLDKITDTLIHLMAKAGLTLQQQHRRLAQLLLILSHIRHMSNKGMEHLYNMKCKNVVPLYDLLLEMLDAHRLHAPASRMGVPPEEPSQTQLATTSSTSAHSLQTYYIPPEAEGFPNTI
Chain of Bile acid receptor (Homo sapiens) (Q96RI1 whole entry, looked up, the tested form may be a part): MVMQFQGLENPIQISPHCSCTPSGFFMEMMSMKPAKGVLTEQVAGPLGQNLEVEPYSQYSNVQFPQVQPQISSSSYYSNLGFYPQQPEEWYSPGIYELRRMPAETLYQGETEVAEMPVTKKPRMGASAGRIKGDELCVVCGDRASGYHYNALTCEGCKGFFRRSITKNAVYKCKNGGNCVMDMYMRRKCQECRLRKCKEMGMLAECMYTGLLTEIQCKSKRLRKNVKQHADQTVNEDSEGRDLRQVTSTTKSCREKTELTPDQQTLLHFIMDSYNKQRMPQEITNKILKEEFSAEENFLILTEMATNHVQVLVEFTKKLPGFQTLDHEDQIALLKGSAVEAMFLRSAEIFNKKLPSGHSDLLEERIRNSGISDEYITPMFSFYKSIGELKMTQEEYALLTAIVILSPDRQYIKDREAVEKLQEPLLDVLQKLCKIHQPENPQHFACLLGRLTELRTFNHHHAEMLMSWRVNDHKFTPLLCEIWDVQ
Chain of Estrogen receptor beta (Homo sapiens) (Q92731 whole entry, looked up, the tested form may be a part): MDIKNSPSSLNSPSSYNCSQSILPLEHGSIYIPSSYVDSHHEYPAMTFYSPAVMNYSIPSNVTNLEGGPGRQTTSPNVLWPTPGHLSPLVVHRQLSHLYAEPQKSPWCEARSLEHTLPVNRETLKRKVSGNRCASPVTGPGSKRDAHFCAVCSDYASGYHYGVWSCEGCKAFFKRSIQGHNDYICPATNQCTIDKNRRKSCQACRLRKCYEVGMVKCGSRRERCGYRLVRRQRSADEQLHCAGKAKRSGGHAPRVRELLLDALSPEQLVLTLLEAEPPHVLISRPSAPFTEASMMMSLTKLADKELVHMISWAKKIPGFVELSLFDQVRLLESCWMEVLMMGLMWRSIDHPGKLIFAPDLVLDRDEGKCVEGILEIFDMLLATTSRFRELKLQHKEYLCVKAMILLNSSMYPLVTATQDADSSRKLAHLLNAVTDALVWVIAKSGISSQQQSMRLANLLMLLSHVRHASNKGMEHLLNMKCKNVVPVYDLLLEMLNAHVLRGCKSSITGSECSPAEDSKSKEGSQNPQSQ
Chain of Retinoic acid receptor RXR-alpha (Homo sapiens) (P19793 whole entry, looked up, the tested form may be a part): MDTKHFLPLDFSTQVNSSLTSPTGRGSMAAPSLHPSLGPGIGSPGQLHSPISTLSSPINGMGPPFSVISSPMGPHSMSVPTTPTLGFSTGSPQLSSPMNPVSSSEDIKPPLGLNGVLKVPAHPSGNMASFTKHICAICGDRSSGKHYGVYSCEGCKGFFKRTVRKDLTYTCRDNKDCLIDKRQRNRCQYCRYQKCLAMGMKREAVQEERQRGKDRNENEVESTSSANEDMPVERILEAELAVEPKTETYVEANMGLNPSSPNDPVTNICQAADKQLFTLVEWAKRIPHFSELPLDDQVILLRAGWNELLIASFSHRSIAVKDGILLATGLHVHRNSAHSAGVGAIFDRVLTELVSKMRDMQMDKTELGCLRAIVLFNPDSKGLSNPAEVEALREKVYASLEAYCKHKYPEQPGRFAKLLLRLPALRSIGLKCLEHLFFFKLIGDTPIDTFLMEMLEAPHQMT

What is called AC50 is the concentration giving half of the maximal activity seen. Consider `CC(C)CCCCCCc1ccc(O)cc1`, for which the half-maximal activity concentration (AC50) was 8.36 µM (active) in test [1]; 3.14 µM (active) and 7.57 nM (active) and 7.26 µM (active) in [2]; 1.2 µM (active) and 1.06 µM (active) and 1.25 µM (active) in test [3]; 147 nM (active) and 116 nM (active) and 263 nM (active) in test [4]; 273 nM (active) and 120 nM (active) and 248 nM (active) in [5]; 11.5 µM (active) and 11.3 µM (active) in test [6]. Moreover, the compound was classed as inactive in test [2], in test [7] and in test [8].
Consider `CCOC(=O)C(C)Oc1ccc(Oc2cnc3cc(Cl)ccc3n2)cc1` (stereo unspecified), for which the compound was classed as inactive in [1], in [4], in test [5], in test [9], in test [10] and in test [11]. In addition, the compound was classed as inactive in test [7], in [8], in test [12], in test [13], in test [14] and in test [15]. In addition, the outcome in test [16] and in test [17] was inactive. Also, in test [6], the AC50 is 43 µM (active).
For `Cc1nn(C)c(Oc2ccccc2)c1C=NOCc1ccc(C(=O)OC(C)(C)C)cc1`, the call in test [1], in test [3], in test [4], in [5], in test [10] and in test [11] was inactive. In addition, the result in test [7] and in test [8] was inactive. In addition, the AC50 in [6] is 7.14 µM (active); in test [9] it was 9.92 µM (active); in test [10], 11.3 µM (active); in test [11], 15.7 µM (active).
Consider `CC(C)(c1ccc(O)cc1)c1ccc(O)cc1`, for which the AC50 was 8.34 µM (active) [middle of 4 runs] in test [1], 14.5 µM (active) [middle of 4 runs] in test [18] and 3.26 µM (active) [middle of 4 runs] in test [19]. Besides, the call in test [2], in test [10], in [11], in test [7], in test [8] and in [13] was inactive. Besides, in test [14], the call was inactive.
`S=C(S)NCCNC(=S)S.[Mn+2].[S-]C([S-])=NCCN=C([S-])[S-].[Zn+2]`: the AC50 is 269 nM (active) in test [18] and 40.2 µM (active) [middle of 4 runs] in test [11]. For the same compound, the call in test [18], in test [3], in test [10], in [11], in [7] and in test [8] was inactive. Also, the call in [12], in test [13], in test [14], in test [15], in test [16] and in test [17] was inactive.
`CCN(Cc1c(F)cccc1Cl)c1c([N+](=O)[O-])cc(C(F)(F)F)cc1[N+](=O)[O-]`: the compound was called inactive in test [1], in [3], in test [6], in test [10], in test [11] and in [7]. In addition, the call in [8] and in test [13] was inactive. The AC50 in test [4] is 3.54 µM (active); in test [5], 6.39 µM (active); in test [14], 15.3 µM (active).
